Measurements as given in PubChem BioAssay AID2283179 (EPA ToxCast).
Records with an inconclusive call do not appear. Active and inactive are the calls of the source. How the source made its calls: active means hit-call score of the fitted dose curve at least 0.9, where 1 is the maximum; inconclusive means response in the unintended direction; inactive means score below 0.9.

These compounds were tested against human Microtubule Affinity Regulating Kinase 1 (MARK1), MARK1 (gene 4139) (UniProt Q9P0L2) (assay: NVS_ENZ_hMARK1: NovaScreen (NVS) Enzymatic Assay for human Microtubule Affinity Regulating Kinase 1 (MARK1)).
Chain of human Microtubule Affinity Regulating Kinase 1 (MARK1), MARK1 (gene 4139) (Q9P0L2 whole entry, looked up): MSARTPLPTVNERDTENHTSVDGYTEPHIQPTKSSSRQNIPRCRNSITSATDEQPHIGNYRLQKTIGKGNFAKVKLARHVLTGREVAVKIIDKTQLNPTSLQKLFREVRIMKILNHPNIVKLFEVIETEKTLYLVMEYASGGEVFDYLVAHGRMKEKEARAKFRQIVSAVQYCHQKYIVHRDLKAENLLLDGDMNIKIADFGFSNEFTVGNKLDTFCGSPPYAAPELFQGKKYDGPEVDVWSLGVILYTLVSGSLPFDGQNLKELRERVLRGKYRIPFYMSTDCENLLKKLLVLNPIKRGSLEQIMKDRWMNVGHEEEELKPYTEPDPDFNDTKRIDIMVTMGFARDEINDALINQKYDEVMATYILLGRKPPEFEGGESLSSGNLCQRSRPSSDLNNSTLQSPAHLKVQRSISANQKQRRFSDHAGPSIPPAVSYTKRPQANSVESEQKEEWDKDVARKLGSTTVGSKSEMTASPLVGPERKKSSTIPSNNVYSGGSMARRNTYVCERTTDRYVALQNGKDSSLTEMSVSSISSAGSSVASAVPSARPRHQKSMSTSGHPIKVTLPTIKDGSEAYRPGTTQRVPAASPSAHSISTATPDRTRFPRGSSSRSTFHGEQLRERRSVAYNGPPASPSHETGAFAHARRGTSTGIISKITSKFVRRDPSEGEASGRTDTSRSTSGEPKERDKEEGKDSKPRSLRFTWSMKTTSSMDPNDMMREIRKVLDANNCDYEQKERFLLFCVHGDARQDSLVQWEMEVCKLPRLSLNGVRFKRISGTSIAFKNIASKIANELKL
Description: NVS_ENZ_hMARK1 is a biochemical, single-readout assay that uses extracted gene-proteins in a cell-free assay. Measurements were taken 1 hour after chemical dosing in a 384-well plate.NVS_ENZ_hMARK1 is one of one assay component(s) measured or calculated from the NVS_ENZ_hMARK1 assay. It is designed to make measurements of enzyme activity, a form of enzyme reporter, as detected with fluorescence intensity signals by Fluorescence and electrophoretic mobility shift technology.Data from the assay component NVS_ENZ_hMARK1 was analyzed into 1 assay endpoint. This assay endpoint, NVS_ENZ_hMARK1, was analyzed in the positive analysis fitting direction relative to DMSO as the negative control and baseline of activity. Using a type of enzyme reporter, loss-of-signal activity can be used to understand changes in the enzymatic activity as they relate to the gene MARK1. Furthermore, this assay endpoint can be referred to as a primary readout, because this assay has produced multiple assay endpoints where this one serves a enzymatic activity function. To generalize the intended target to other relatable targets, this assay endpoint is annotated to the kinase intended target family, where the subfamily is serine/threonine kinase.
Binding assays used specific radioligands (tritiated, iodinated) with non-radioactive competitive displacement ligands in agonist or antagonist protocols (as indicated) and various reference compounds and inhibitors to titrate specific binding to receptors and transporters. Most enzyme assays (CYPs, kinases, phosphatases, proteases, HDACs) used recombinant protein and specific substrates (fluorescence mostly, some colorimetric and radioactive) and inhibitors, followed by a biochemical separation of substrate and product. All assays for the biochemical HTS were initially run in duplicate at a single concentration (10 uM for CYP450 assays and 25 uM for all others). Assay-chemical combinations meeting a pre-defined threshold (e.g., 30% inhibition and other criteria defined below) were then run in singleton concentration-response format with maximum concentration of 20 uM for CYPs and 50 uM for all others. Each assay was run with positive and negative controls, and concurrent controls on every plate. The follow-up (secondary) screen tested active chemical-pairs in concentration series, as well as a few additional assays not tested in the primary screen, some selected negative inactives, and several cases re-run in the concentration series for confirmatory purposes.
With `S=C([S-])NCCNC(=S)[S-].[Mn+2]` the AC50 was 406 nM (active).
`O=C(O)C1(C(=O)Nc2ccc(Cl)cc2Cl)CC1` was tested, and the AC50 was 7850 nM (active).
For `S=C(S)NCCNC(=S)S.[Mn+2].[S-]C([S-])=NCCN=C([S-])[S-].[Zn+2]`, the AC50 was 1380 nM (active).
`O=C(Nc1ccc([N+](=O)[O-])cc1Cl)c1cc(Cl)ccc1O` was tested, and the outcome was “inactive”.
